Source: PubChem
Apoferritin bind = candidate novel general anesthetic via apoferritin binding; P02791; apoferritin/1-aminoanthracene competitive binding, fluorescence; Potency, µM (doses to about 77.5 µM), inactives show top-dose activity change, negative = displacement, usual class: inhibitors; hit rate 0.074% among 350,000; AID 485281; also: potency is read from the fitted curve at half-maximal effect; % is scaled to controls: 0 for no effect and ±100 for the full control effect; nearly all actives have a fitted effect of over 20% in size
Target sequence (P02791 2-175 limits assumed): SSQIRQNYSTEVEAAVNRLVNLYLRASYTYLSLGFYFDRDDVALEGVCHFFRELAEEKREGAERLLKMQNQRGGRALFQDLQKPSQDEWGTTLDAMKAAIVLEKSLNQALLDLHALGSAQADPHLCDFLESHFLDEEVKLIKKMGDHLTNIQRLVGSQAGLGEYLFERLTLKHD
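Steps: apoferritin (10 uM) was premixed with half-saturated 1-AMA in PBS, compounds were pin-transferred, plates stood 10 min at room temperature, fluorescence was read at 380/535 nm, and curves were fitted with a Hill equation.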
S-ASM inh = inhibitors of human secretory acid sphingomyelinase | placental ASM, HMU-PC fluorogenic substrate, 60 min | Potency, µM (highest dose often 57.5 µM), for inactives: top-dose activity change, negative = inhibition, most hits filed as inhibitors | P17405 | hit rate 0.006% among 340,000; also: potency is read from the fitted curve at half-maximal effect
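Human placenta-derived ASM enzyme was preincubated with compound for 10 minutes at room temperature, then given fluorogenic substrate HMU-PC0 (9 uM final) for 60 minutes at 37 °C; a pH 10 stop preceded fluorescence reading at Ex 386/Em 447 nm.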
KCNH2 3.1 inh = blocks the human KCNH2 3.1 channel isoform | hit rate 0.95% among 340,000 | U2OS KCNH2 3.1, thallium flux FluxOr; active compounds read low | AID 720553 | activity change, % (tested at about 1.8 µM);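 active = maximum activity change below -70%; inconclusive = maximum activity change from -70% to -50%; inactive = maximum activity change above -50%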;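 also: thallium influx rate constant from kinetic fluorescence after stimulation buffer; % is scaled to controls: 0 for no effect and ±100 for the full control effect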
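Measured as rate of thallium-driven FluxOr signal in transduced U2OS cells carrying the 3.1 channel, read kinetically for 2 min upon stimulation; values are rate constants scaled to DMSO control wells.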
mIDH1 inhibitor = blocks human mutant IDH1 R132H enzyme | AID 602179 | O75874 | Potency, µM (series often up to 76.6 µM), inactives show at the highest dose activity change, negative = inhibition, hits mostly inhibitors | hit rate 0.093% among 390,000 | IDH1-R132H enzyme, NADPH consumption, diaphorase/resazurin fluorescence; also: potency is read from the fitted curve at half-maximal effect; % is scaled to controls: 0 for no effect and ±100 for the full control effect; nearly all actives have a fitted effect of over 65% in size
Target sequence (O75874 whole entry R132H, stated change not applied): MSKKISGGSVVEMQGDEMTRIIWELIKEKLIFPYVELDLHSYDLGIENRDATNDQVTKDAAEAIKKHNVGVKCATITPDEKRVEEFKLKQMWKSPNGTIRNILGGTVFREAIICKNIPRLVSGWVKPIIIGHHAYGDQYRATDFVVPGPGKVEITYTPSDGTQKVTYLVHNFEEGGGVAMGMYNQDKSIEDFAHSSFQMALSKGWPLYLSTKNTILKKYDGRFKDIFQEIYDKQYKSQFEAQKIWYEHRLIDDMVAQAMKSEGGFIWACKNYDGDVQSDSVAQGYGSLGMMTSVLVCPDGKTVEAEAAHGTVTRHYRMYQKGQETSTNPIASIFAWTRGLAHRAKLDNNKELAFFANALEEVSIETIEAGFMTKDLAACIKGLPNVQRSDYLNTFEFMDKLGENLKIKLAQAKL
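IDH1-R132H (0.5 ug/mL dispensed) in pH 7.5 Tris buffer was preincubated 30 min with compound, then given a substrate mix of 0.016 mM NADPH and 2 mM alpha-KG for 80 min at room temperature; remaining NADPH was read by diaphorase/resazurin fluorescence.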
KCNH2 WT inh = blocks the wildtype human KCNH2 potassium channel. hit rate 0.37% among 340,000. U2OS, BacMam KCNH2, thallium flux FluxOr; active compounds read low. Q12809. activity change, % at 1.84 µM. AID 720551;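 active = maximum activity change below -70%; inconclusive = maximum activity change between -70% and -50%; inactive = maximum activity change above -50%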; also: % is scaled to controls: 0 for no effect and ±100 for the full control effect
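U2OS cells transduced with wild-type KCNH2 virus are loaded with FluxOr dye for 45 min, and thallium flux is measured in kinetic reads before and after stimulation buffer. Rate constants are normalized to DMSO controls.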
* hit, by the source's call; ? = inconclusive; . = no result shown; [ ] = another dose, or the depositor's remark. Sampled rows, rich in hits. Any-hit rate of the full collection: about 1.2%. Unless noted, calls follow the shape of the dose curve; as a rule, active = well fitted inhibition curve with a large enough effect; inconclusive = small, poorly fitted or top-dose-only effect; inactive = no such curve, though single readings can be large or run the other way.

SMILES	Apoferritin bind	S-ASM inh	KCNH2 3.1 inh	mIDH1 inhibitor	KCNH2 WT inh
Cc1ccc2cc(CN(Cc3ccco3)C(=S)NCC3CCCO3)c(=O)[nH]c2c1C (centres undefined)	-2.5%	0.4%	-82.3*	11.0%	-1.3
Cc1ccc(NC(=O)CCn2cccc2)cc1	-0.5%	-2.8%	-2.0	-8.7%	1.3
CCCCCc1cc(=O)oc2c(C(CCN3CCCCC3)c3ccc(OC)cc3)c(OC)cc(OC)c12 (centres undefined)	-19.8%	-7.9%	?	-6.2%	?
O=[N+]([O-])c1ccccc1CN1CCN(Cc2ccc3ccccc3c2)CC1	-16.6%	0.8%	-80.4*	1.9%	4.5
CCCCCCCCCCCCCCCC[n+]1cccc(C(=O)N(CC)CC)c1	15.8µM*	?	-17.8	-4.7%	5.7
COc1ccccc1/C=C/CN1CCCC(CO)(CCc2ccccc2)C1 (centres undefined)	-22.3%	-1.1%	-75.3*	-1.5%	-25.8
N#Cc1cc(-c2ccc(Cl)cc2)cnc1Sc1ccccc1	-9.7%	-0.3%	-78.9*	0.6%	8.2
O=C(Nc1cccc(Cl)c1)c1ccc2nc(Cc3ccccc3)oc2c1	-5.5%	.	.	11.4%	.
Cc1cc(C)c2oc(-c3ccc(C)c(NC(=O)/C=C/c4ccco4)c3)nc2c1	-6.1%	.	.	-6.3%	.
CCc1ccc2c(c1)Sc1ccccc1CC2N1CCN(C)CC1 (centres undefined)	.	-8.2%	-95.8*	2.8%	?
CCN(c1ccccc1C)S(=O)(=O)c1nnc(NC(=O)c2ccccc2C)s1	-3.0%	.	.	-7.9%	.
CC(=O)Nc1ccc(S(=O)(=O)N2CCN(c3nc(NC4CCCC4)c4ccccc4n3)CC2)cc1	54.8%	-2.2%	-86.0*	-3.8%	-89.7*
Cc1ccc(S(=O)(=O)NCCc2cn3ccsc3n2)cc1	4.1%	.	.	-11.4%	.
O=C(CN1CCN(CC(=O)Nc2ccc(Cl)cc2)CC1)Nc1ccc(F)cc1	-1.0%	2.3%	-117.6*	2.1%	-136.9*
CCC1CCCCN1S(=O)(=O)c1ccc(C(=O)N(CCCN(C)C)c2nc3cc4c(cc3s2)OCO4)cc1 (centres undefined)	56.2µM*	-5.2%	-4.1	-11.7%	35.1
COc1ccc(-c2nc(SCC(=O)Nc3ccc4c(c3)OCO4)c(-c3ccccc3)[nH]2)cc1	-9.0%	.	.	24.8%	.
CC(=O)N1CCc2cc(S(=O)(=O)NC(Cc3ccccc3)C(=O)Nc3ccc(C)cc3C)ccc21 (centres undefined)	?	.	.	-3.5%	.
CCN(CC)c1ccc2cc(-c3nnc(-c4ccncc4)o3)c(=O)oc2c1	1.9%	34.0%	?	5.5%	-93.3*
O=C(CNC(=O)c1ccc(Cl)cc1Cl)OCC(=O)c1ccc2c(c1)OCCO2	14.1µM*	0.5%	-4.9	-2.7%	-0.2
Cc1cc(OCC(=O)N2CCc3ccccc3C2)c2c(-c3ccccc3)cc(=O)oc2c1	?	-15.6%	-20.9	-3.2%	-203.1*
O=C(O)CN1C2=NCCCN2c2ccccc21	0.8%	10.0%	9.3	0.0%	3.1
Fc1ccc2[nH]c(-c3cccs3)cc2c1	2.1%	.	.	-18.9%	.
COc1cccc(N2CCN(C(=O)c3c4c(nc5ccccc35)C(=O)N(C3CCCCC3)C4)CC2)c1	-7.4%	.	.	13.1%	.
Cc1ccccc1C(=O)Nc1ccnn1C1CCN(Cc2cccnc2)CC1	-10.2%	3.8%	1.9	7.0%	2.0
C[C@@]12C=CC(=O)C=C1CCC1C3CC(O)[C@@](O)(C(=O)CO)[C@]3(C)CC(O)[C@]12F (some centres undefined)	-13.2%	.	.	.	.
SMILES	Apoferritin bind	S-ASM inh	KCNH2 3.1 inh	mIDH1 inhibitor	KCNH2 WT inh
CCOC(=O)c1cc(C#N)c(SC)nc1-c1ccccc1	?	-9.1%	-35.9	1.8%	-9.7
Cc1ccc(C)c(NC(=O)CSc2c(C)cnc3c2c(=O)n(C)c(=O)n3C)c1	-6.5%	.	.	-12.0%	.
CC(C)CCC(CCN1CCOCC1)c1ccc2c(c1)OCO2 (centres undefined)	-5.3%	1.1%	-111.1*	3.8%	-115.5*
Clc1ccc(CN2C3=NCCCN3c3ccccc32)c(Cl)c1	-9.8%	-0.4%	-93.8*	1.5%	-1.2
COc1ccc(C(=O)NC2CC2)cc1OC1CCN(Cc2ccc(Cl)cc2)CC1	-4.9%	2.3%	.	4.6%	-128.2*
Cc1cccc(CSc2cn(CC(=O)N3CCCCC3)c3ccccc23)c1	128.9%	.	.	-11.8%	.
CCCCCCCCCCOCCC(=O)O	-5.0%	.	.	.	.
CN(C)c1ccc(C2/C(=C(/O)c3ccc(Br)cc3)C(=O)C(=O)N2C)cc1 (centres undefined)	-0.3%	4.9%	-175.8*	-10.7%	-1.5
COc1ccc(C(=O)NCCCC2CCCC2)cc1OC1CCN(C(C)C)CC1	.	.	-93.8*	10.1%	45.2
CCOc1cc(C)cc2oc(=O)cc(-c3ccccc3)c12	?	-0.6%	-31.7	6.0%	-2.5
Clc1cccc(CN2C3=NCCCN3c3ccccc32)c1	-3.6%	-1.2%	?	-7.1%	89.2
O=[N+]([O-])c1ccc(N2CCN(C(=S)c3cccc([N+](=O)[O-])c3)CC2)cc1	-3.6%	-5.2%	-101.5*	-6.0%	-42.0
Cc1ccc(-c2nn3c(=O)cc(CN4CCN(C(=O)/C=C/c5ccccc5)CC4)nc3s2)cc1	0.0%	.	.	-0.7%	.
CCCN1C2CCCC1CC(NC(=O)Nc1ccc(C(C)C)cc1)C2 (centres undefined)	-18.5%	-0.6%	-73.5*	1.2%	-10.4
O=C(O)CN1C(=O)/C(=C/c2ccc(N3CCCCC3)o2)SC1=S	0.1%	8.6%	-12.8	10.4µM*	-1.3
COc1cccc(NC(=O)CN2CCN(CC(=O)Nc3ccc(F)cc3)CC2)c1	2.2%	4.3%	-84.5*	-10.9%	-38.2
OCCC1CN(Cc2cccn2-c2nccs2)CCN1Cc1ccc(F)c(F)c1 (centres undefined)	-5.9%	-1.9%	-84.6*	0.0%	-46.6
CCOC(=O)Cc1cc(C(=O)Nc2ccc(Br)cc2)sc1-c1ccc(C)cc1	-2.0%	.	.	0.0%	.
C[C@H](C(=O)O)c1cccc(Oc2ccccc2)c1	-0.8%[29.3 µM]	.	.	.	.
Cc1ccc(NC(=O)NCC2CCN(Cc3cc(C)ccc3Cl)CC2)c(C)c1	-9.3%	-3.6%	-23.5	0.0%	-150.6*
CC(=O)N[C@H]1CSSC[C@@H](C(=O)N2CCC[C@H]2C(=O)N2CCC[C@H]2C(=O)N[C@@H](CCCCN)C(=O)N[C@@H](CC(=O)O)C(N)=O)NC(=O)CNC(=O)[C@H](Cc2c[nH]c3ccccc23)NC(=O)[C@H](CCCNC(=N)N)NC(=O)[C@@H](Cc2ccc(Cl)c(Cl)c2)NC(=O)[C@H](Cc2cnc[nH]2)NC(=O)[C@H](CCC(=O)O)NC1=O	-9.0%	.	.	.	.
CC1CCN(C(=O)Cn2cc(SCC(=O)NCc3ccccc3Cl)c3ccccc32)CC1	-11.5%	.	.	-9.4%	.
